Measured values reported in PubChem BioAssay.

tested on: Lefty1; experiment: Lefty1 binders on small-molecule microarrays, primary screen, biochemical, small-molecule microarray, 635/667 nm fluorescence (AID 1139); conditions: small-molecule microarray binding, fluorescence 635/667; higher = more signal

Row | SMILES | composite z-score
1 | CCOC(=O)C1=CC[C@@H](c2ccccc2)N(S(=O)(=O)c2ccc(C)cc2)[C@@H]1C#N | -0.0273
2 | C=CCN1C(=O)[C@]2(O[C@H](CCO)[C@@H]([Si](C)(C)c3ccc(OC)cc3)[C@@H]2C)c2cc(N3C(=O)c4ccccc4Oc4ccccc43)ccc21 | 0.591
3 | C=CCOC(=O)[C@H]1[C@@H]2C(=O)O[C@@H](c3ccccc3)[C@@H](c3ccccc3)N2[C@@H](c2ccc(OCCOC(=O)[C@H]3C[C@H]4C(=O)NCC(=O)N4[C@H]3c3ccc(O)cc3)cc2)[C@]12C(=O)Nc1ccccc12 | 1.26
4 | C=CCOC(=O)[C@H]1[C@@H]2C(=O)O[C@@H](c3ccccc3)[C@@H](c3ccccc3)N2[C@@H](c2ccc(OCCOC(=O)[C@@H]3C[C@@H]4C(=O)N[C@@H](Cc5ccccc5)C(=O)N4[C@@H]3c3ccc(O)cc3)cc2)[C@]12C(=O)Nc1ccc(I)cc12 | 0.924
5 | CC(C)[Si](C#Cc1ccccc1)(O[C@H](c1ccccc1)c1cn(Cc2ccccc2)nn1)C(C)C | -0.0104
6 | O=C(NCCN1CCOCC1)[C@@H]1c2ccccc2C(=O)N(CC23CC4CC(CC(C4)C2)C3)[C@H]1c1ccc(CO)cc1 | 0.357
7 | O=C1O[C@@H](c2ccccc2)[C@@H](c2ccccc2)N2[C@@H](c3ccccc3OCCO)[C@]3(C(=O)Nc4ccc(C#CC5(O)CCCCCC5)cc43)[C@@H](C(=O)N3CCCCCCC3)[C@H]12 | 1.99
8 | CCOC(=O)C[C@H]1[C@H](OC(=O)c2ccc(-c3ccccc3)cc2)[C@@H](NC(=O)C2CCCCC2)c2cc(OCCCO)ccc2N1C(=O)Cc1ccc(OC)cc1 | 0.867
